Measurements published in the supplement of paper PMC3334620.
The full ranking holds about 33,000 sequences; the median of “E-score (-0.5 to 0.5)” is about -8e-05, and the highest 2% start at about 0.23. The entries come from a sample that favours the highest values as a whole.

biological target: T1, Nrg2 (UniProt P38082); assay: PBM E-score (8-mer binding enrichment) (E-score (-0.5 to 0.5)); higher = stronger / more preferred TF binding; settings: protein concentration: 100 nM; construct: GST-full length
T1 sequence: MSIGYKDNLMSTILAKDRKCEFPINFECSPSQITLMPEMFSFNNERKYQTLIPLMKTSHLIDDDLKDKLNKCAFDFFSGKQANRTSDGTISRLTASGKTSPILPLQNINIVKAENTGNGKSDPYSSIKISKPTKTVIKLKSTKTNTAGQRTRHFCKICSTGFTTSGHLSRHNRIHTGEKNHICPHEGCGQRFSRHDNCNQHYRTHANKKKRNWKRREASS
Description: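 Universal 'all 10-mer' protein binding microarrays (Agilent AMADID 015681) probed with GST-tagged S. cerevisiae TFs (full-length or DBD) made by in vitro transcription/translation (PURExpress), about 100-200 nM. Bound TF was detected with fluorescent anti-GST. Each ungapped 8-mer (which stands for itself and its reverse complement) is scored by the PBM enrichment score (E-score), a modified Wilcoxon-Mann-Whitney statistic from -0.5 to +0.5, computed with the Universal PBM Analysis Suite. Scale: above 0.35 generally sequence-specific binding.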

Sequence	PBM E-score
AAGAAAAG	-0.0237
ATTATCGC	0.254
CTTATGGC	-0.0261
AGCCGCCC	-0.0653
CGGGTAAG	-0.13
AGCAAAGG	0.0268
GGTCTAGA	-0.109
AGTCCAAC	0.0694
ACCCTGAT	0.249
CGACAGCC	0.026
GGCCCTTA	0.185
ATGATGGG	0.0257
ATGGAATC	0.267
CAAGCGCC	-0.196
AAGCAGTC	-0.135
CAAGGTCG	0.00137
AACGAGGC	-0.139
TAATAATA	0.0963
CTTAGTCA	-0.0736
AAGGGTGT	0.0853
CTATGATA	0.0584
GATTATAA	0.207

Sequence	PBM E-score
ACCTTAGG	-0.191
ATCGCGAT	0.271
ACAACGCG	0.12
CTAATTGA	0.0446
AGCCCTAG	-0.16
AGGGTCTG	0.216
TACCCTGA	0.265
ACCTCGAT	0.147
ATACAAAT	0.173
AGCTTTCG	-0.106
AGTCGACT	0.243
GATCCGAA	0.243
CTTCATAC	0.112
ACGACGTA	-0.166
AATCCCTA	0.154
AAATAGAG	-0.0562
AAAACTAT	0.0045
ACGACTAT	0.0778
ATGGCAGG	0.12
GATAAATA	0.262
CCGCCCGG	-0.003
AAGTAAGG	0.159

Sequence	PBM E-score
GTTTGTGA	-0.00935
AATTCTAC	0.231
ACCTGACC	-0.197
CACGGCGA	0.0616
CGTCACAA	0.0516
CGACGAAA	0.0993
CAGCAACG	0.251
ACCGATAC	-0.00076
ATTGTCGA	0.0199
TACCCCTA	0.173
CGGACACG	-0.0788
GCGCTTCC	-0.0589
TGCGGGAA	0.125
GACTACGC	-0.187
ACCCCGGG	-0.056
AGGGTCGG	0.0394
AGCCTGGA	-0.0491
GCTTCGTA	-0.102
AATCTAAC	0.0101
CTACTTGC	0.141
TCCGTACA	0.146
TGCATGCA	0.233

Sequence	PBM E-score
AATAGTTC	0.0571
AACAAACA	0.22
AAAGATAC	0.232
ATTTCGGG	0.037
AACGCGCT	0.123
ATTTAATA	0.247
ATAATACA	0.282
GATCCAAA	0.284
ACCGTTCA	-0.164
AACGGCAT	0.23
GTCCAGTA	-0.0597
CCGCAGAC	-0.105
ATTTAGTC	0.0158
AGACAATA	0.204
TATGGGGA	0.283
CGTCGCGA	0.143
ATGGAATG	-0.0148
GGCGTCGA	0.148
ACCAGAAA	0.041
CATCTCAC	-0.0644
ACTACTAA	-0.00741
